# PubChem BioAssay (NCI)
# About 79,000 compounds went through this panel and 15% of them were active in at least one assay; those are over-represented in the sample as a whole. Active and inactive are the calls of the source. Cut-off read from the data, not from the text of the source: active = growth inhibition above about 70%; inactive = the rest.
# Test: NCI Yeast Anticancer Drug Screen. Data for the rad14 strain (AID 159);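 note: 0% = growth of vehicle-treated control cultures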
# Settings: S. cerevisiae rad14 strain growth inhibition; at 100.0 µM; active compounds read high
# Outline: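 Yeast cells carrying a defined DNA-repair defect were exposed to compounds, and growth inhibition was calculated relative to vehicle-treated control cultures.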
row,SMILES,growth inhibition
1,Oc1cccc2c(Cl)ccnc12,98% (active)
2,O=C(O)c1cccc(-c2c3ccc(=O)cc-3oc3cc(O)ccc23)c1,95% (active)
3,CN(CCc1ccccn1)c1ccc2c(c1)Cc1ccccc1-2,56% (inactive)
4,Cc1cc(S(=O)(=O)/N=C(/NN)NNc2cccc(C(F)(F)F)n2)c(S)cc1Cl,14% (inactive)
5,O=C1C2C(C(=O)N1c1ccc(OCc3ccccc3)cc1)C1c3ccccc3C2C2CCCCN21 (centres undefined),97% (active)
6,Nc1ccccc1CC(O)C(=O)O (centres undefined),97% (active)
7,O=C(O)C1CCCCC1c1c2ccc(=O)c(O)c-2oc2c(O)c(O)ccc12 (centres undefined),84% (active)
8,Cc1ccc2ccc(O)cc2c1,56% (inactive)
9,O=C1C(=O)c2ccccc2C=C1[N+](=O)[O-],86% (active)
10,COC(=O)c1ccc(NCC2=CC(=O)C=CC2=O)cc1O,92% (active)
11,C(CCSC1=NCCN1)CSC1=NCCN1 (tested in a mixture with another compound),99% (active)
12,N#Cc1c(N)[nH]c2ccc(Sc3ccccc3)cc12,97% (active)
13,CCNc1nnc(CSc2nc(-c3ccccc3)c(-c3ccccc3)[nH]2)s1,55% (inactive)
14,CC[C@@]1(O)C(=O)OCc2c1cc1n(c2=O)Cc2cc3c(N)cccc3nc2-1,-33% (inactive)

# Test: NCI Yeast Anticancer Drug Screen. Data for the sgs1 mgt1 strain (AID 161);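 note: 0% = growth of cultures given vehicle only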
# Settings: S. cerevisiae sgs1 mgt1 strain, at 5.0 µM (retest, dose inferred, filed as 0.5), active compounds read high
# Outline: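 Inhibition of yeast growth, normalised to vehicle-treated controls, is reported for a strain bearing genetic alterations in DNA damage repair.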
row,SMILES,growth inhibition
1,S=C(S)NN1CCOCC1,92% (active)
2,COc1cc2c3c(cccc3c1)C(=O)N(CCN(C)C)C2=O,13% (inactive)
3,COC(=O)C1=C(C)NC(C)=C(C(=O)OCCCN2CCC(c3ccccc3)(c3ccccc3)CC2)C1c1cccc([N+](=O)[O-])c1 (centres undefined),50% (inactive)
4,c1ccc2c(c1)Oc1cccc3cccc-2c13,0% (inactive)
5,CN(C)CCOc1ccc2c(c1)C/C(=C/c1ncc([N+](=O)[O-])n1C)C2=O,47% (inactive)
6,Cc1ccc(CCC2=CCCc3c2ccc2ccccc32)cc1,5% (inactive)
7,CNC(=O)OCc1c(COC(=O)NC)c(-c2ccc(Cl)c(Cl)c2)n2c1CCC2,32% (inactive)
8,Clc1ccccc1C1OC1c1ccccc1Cl (centres undefined),-17% (inactive)
9,O=[N+]([O-])c1cc(CCl)ccc1CCl,4% (inactive)
10,O=C1C=CC(=O)c2c(O)c(Nc3ccc(OC(F)(F)F)cc3)c(Cl)c(O)c21,35% (inactive)
11,S=c1[nH]nc(Nc2ccc(Cl)cc2)s1,-61% (inactive)
12,Cn1ccnc1Oc1ccc(Cl)cc1,-61% (inactive)
13,BrCc1cccc2ccc3cccc(CBr)c3c12,-3% (inactive)
14,O=C1c2ccccc2-c2nc3ccccc3nc21,-21% (inactive)
15,CCCCCCCCCCCCCCCCCCNC,-6% (inactive)
16,Oc1ccc(NCn2c(=S)sc3ccccc32)cc1,2% (inactive)
17,O=C1C2CC[C@@H]3C(=O)C(Cl)(Cl)[C@@H]3CCC2C1(Cl)Cl (some centres undefined),18% (inactive)
18,CC[n+]1ccc2c(C)c3[nH]c4ccc(O)cc4c3c(C)c2c1,4% (inactive)
19,Cc1ccc(-n2cc(-c3ccc(Cl)cc3)c(C#N)c2N)cc1,-3% (inactive)
20,CC(=O)[O][Bi]([c]1ccccc1)[c]1ccccc1,6% (inactive)

row,SMILES,growth inhibition
1,CC1=C(SCCO)C(=O)c2ccccc2C1=O,-37% (inactive)
2,C/C(=N\O)C1CC2C=C(C#N)C1N(Cc1ccccc1)C2 (centres undefined),-10% (inactive)
3,CC(Br)C(=O)c1ccc2cc(Br)c3ccccc3c2c1 (centres undefined),2% (inactive)
4,Nc1nc(-c2cccnc2)cc(-c2cc(-c3cccnc3)nc(N)n2)n1,19% (inactive)
5,CC(C)=CC(=O)O[C@@H]1CC(C)(C)CC2C3=CCC4[C@]56CC[C@](O)(OC5)C(C)(C)C6CC[C@@]4(C)C3(C)CC[C@]21C(=O)O (some centres undefined),11% (inactive)
6,CCC(C)COC(=O)c1ccc(N=Cc2ccc(C=Nc3ccc(C(=O)OCC(C)CC)cc3)cc2)cc1 (centres undefined),98% (active)
7,Oc1cccc2c(Cl)ccnc12,-5% (inactive)
8,O=C(O)c1cccc(-c2c3ccc(=O)cc-3oc3cc(O)ccc23)c1,0% (inactive)
9,CN(CCc1ccccn1)c1ccc2c(c1)Cc1ccccc1-2,9% (inactive)
10,Cc1cc(S(=O)(=O)/N=C(/NN)NNc2cccc(C(F)(F)F)n2)c(S)cc1Cl,-10% (inactive)
11,O=C1C2C(C(=O)N1c1ccc(OCc3ccccc3)cc1)C1c3ccccc3C2C2CCCCN21 (centres undefined),1% (inactive)
12,Nc1ccccc1CC(O)C(=O)O (centres undefined),-6% (inactive)
13,O=C(O)C1CCCCC1c1c2ccc(=O)c(O)c-2oc2c(O)c(O)ccc12 (centres undefined),7% (inactive)
14,Cc1ccc2ccc(O)cc2c1,5% (inactive)
15,O=C1C(=O)c2ccccc2C=C1[N+](=O)[O-],14% (inactive)
16,COC(=O)c1ccc(NCC2=CC(=O)C=CC2=O)cc1O,50% (inactive)
17,C(CCSC1=NCCN1)CSC1=NCCN1 (tested in a mixture with another compound),73% (active)
18,N#Cc1c(N)[nH]c2ccc(Sc3ccccc3)cc12,-3% (inactive)
19,CCNc1nnc(CSc2nc(-c3ccccc3)c(-c3ccccc3)[nH]2)s1,7% (inactive)
20,CC[C@@]1(O)C(=O)OCc2c1cc1n(c2=O)Cc2cc3c(N)cccc3nc2-1,1% (inactive)
